From PubChem
IMPase Li cell: IMPase inhibition in cells with lithium potentiation. CHO-M1 cells, IP1 TR-FRET (IP-One), carbachol + lithium. Potency, µM (doses to about 59.4 µM), without a hit: at the highest dose activity, negative = IMPase inhibition, most hits filed as inhibitors. actives 0.35% (n = 210,000). AID 1457;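 note: IP1 builds up when IMPase is blocked and the TR-FRET signal falls; potency is the fitted concentration of half-maximal effect; plate controls were basal vehicle for no effect and high inhibitor control for full effect; nearly all actives have a fitted effect of over 50% in size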
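Steps: plate 2000 CHO-M1 cells per well and culture 16–30 h; add compound and lithium; incubate 30 min, 37C; add d2-IP1 tracer and Eu cryptate anti-IP1 antibody in lysis buffer; read after 10 min at room temperature.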
HPGD inh: inhibitors of human 15-hydroxyprostaglandin dehydrogenase (HPGD); P15428; purified HPGD, NADH fluorescence kinetic, PGE2 substrate; Potency, µM, for inactives: at the top dose activity change, negative = inhibition, hits mostly inhibitors; actives 4.3% (n = 150,000); AID 894; active = well fitted inhibition curve with a large enough effect, not every such curve was filed as active; inconclusive = small, poorly fitted or top-dose-only effect, or another doubt; inactive = no such curve, though single readings can be large or run the other way; note: potency is the fitted concentration of half-maximal effect; % is set by controls: 0 for no effect and ±100 for the full control effect
Target sequence (P15428 whole entry, looked up): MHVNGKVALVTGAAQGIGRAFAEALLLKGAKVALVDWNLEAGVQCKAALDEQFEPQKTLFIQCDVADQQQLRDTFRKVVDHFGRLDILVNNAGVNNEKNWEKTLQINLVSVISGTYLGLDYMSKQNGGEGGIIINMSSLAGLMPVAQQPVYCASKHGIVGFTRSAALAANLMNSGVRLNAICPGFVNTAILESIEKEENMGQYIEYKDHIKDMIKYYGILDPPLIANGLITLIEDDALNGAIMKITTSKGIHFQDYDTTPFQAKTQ
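20 nM HPGD preincubated 15 min at room temperature with compound in 50 mM Tris-HCl pH 8, 0.01% Tween 20. Started with 1 mM NAD+ and 30 uM prostaglandin E2; NADH fluorescence (360/450 nm) read 5 times over 30-s intervals, last minus first.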
IMPase inh: IMPase inhibition in cells | AID 901 | inhibition (IP1 accumulation), % at 46.1 µM | CHO-M1 cells, IP1 accumulation, HTRF TR-FRET ratio | 120,000 tested, under 10 active; active = well fitted curve in the direction sought with a large enough effect in the signal ratio, not every such curve was filed as active; inconclusive = small, poorly fitted or top-dose-only effect, or a change in a side signal; inactive = no such curve, though single readings can be large or run the other way; the % refers to the signal ratio;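 note: cells stimulated with carbachol in lithium chloride buffer; plate controls were DMSO basal wells for no effect and reference inhibitor wells for full effect; higher means more IMPase inhibition seen as more IP1 and lower FRET ratio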
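Elevated IP1 in lysates lowers TR-FRET signal (665/620 ratio and 620 channel reported). Cells were CHO-M1, given carbachol (50 uM as added) plus 50mM LiCl, pH 7.4, 30 min, 37C; compounds titrated up to 46 uM; AC50 by Hill equation.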
HTT aggregate: reduces HttQ103-GFP aggregates in PC12 cells. Potency, µM (doses to about 46.1 µM), for inactives: at the top dose activity change, negative = inhibition, most hits filed as inhibitors. PC12 HttQ103-GFP aggregates, Acumen cytometry, 40 h. actives 1.1% (n = 220,000); note: potency is the fitted concentration of half-maximal effect; % is set by controls: 0 for no effect and ±100 for the full control effect; nearly all actives have a fitted effect of over 60% in size
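Aggregates are detected as GFP objects 1–25 µm with signal 6 STDEV over background in lysates of induced PC12 cells. These carry Huntingtin exon 1 with 103 glutamines fused to GFP under an ecdysone promoter; compounds titrated.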
HTT cytoprotect: protects HTT-Q103 PC12 cells, measured by ATP | PC12 HTT-Q103 induced, cytoprotection, ATP luminescence, 40 h | Potency, µM (titrated, usually from 56.4 µM), for the others: cytoprotection (ATP increase), actives largely listed as activators | actives 0.14% (n = 230,000); note: potency is the fitted concentration of half-maximal effect; % of control where 0% means no effect; nearly all actives have a fitted effect of over 45% in size
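Compounds were screened for protection of PC12 cells against cell death after tebufenozide induction (100 nM final) of mutant Huntingtin exon 1 (Q103) fused to GFP.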
ALDH1A1 block: inhibitors of human aldehyde dehydrogenase 1A1. Potency, µM (doses to about 75.3 µM), without a hit: at the highest dose activity, negative = inhibition, hits mostly inhibitors. actives 7.3% (n = 220,000). AID 1030. P00352. Purified ALDH1A1, NADH fluorescence, propionaldehyde substrate; active = well fitted inhibition curve with a large enough effect, not every such curve was filed as active; inconclusive = small, poorly fitted or top-dose-only effect, or another doubt; inactive = no such curve, though single readings can be large or run the other way;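 note: potency is the fitted concentration of half-maximal effect; plate controls were no enzyme wells and a reference inhibitor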
Target sequence (P00352 whole entry, looked up): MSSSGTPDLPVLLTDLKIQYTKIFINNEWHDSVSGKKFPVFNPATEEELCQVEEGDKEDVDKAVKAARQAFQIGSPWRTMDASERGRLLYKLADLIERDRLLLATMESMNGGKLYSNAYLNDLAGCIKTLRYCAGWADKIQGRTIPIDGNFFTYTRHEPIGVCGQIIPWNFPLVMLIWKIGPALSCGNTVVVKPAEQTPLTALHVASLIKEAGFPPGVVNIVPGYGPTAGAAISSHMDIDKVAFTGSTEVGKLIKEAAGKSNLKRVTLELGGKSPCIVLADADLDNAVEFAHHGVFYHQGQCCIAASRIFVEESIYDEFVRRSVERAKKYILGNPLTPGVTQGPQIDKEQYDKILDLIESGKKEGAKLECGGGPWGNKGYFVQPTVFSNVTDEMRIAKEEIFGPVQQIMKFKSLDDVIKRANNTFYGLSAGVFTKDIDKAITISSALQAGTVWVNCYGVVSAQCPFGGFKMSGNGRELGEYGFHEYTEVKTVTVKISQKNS
Starred values were filed as active, the others as inactive; u = inconclusive; x = not tested or not shown; [ ] = dose if it differs, or a comment. Rows were chosen to be rich in hits. Some 9.4% of all compounds tested hit in one or more screens of this group. Unless noted, calls come from the whole dose curve; as a rule, active = well fitted curve in the direction sought with a large enough effect; inconclusive = small, poorly fitted or top-dose-only effect, or another doubt; inactive = no such curve, though single readings can be large; an effect the other way counts as inactive or inconclusive.

SMILES | IMPase Li cell | HPGD inh | IMPase inh | HTT aggregate | HTT cytoprotect | ALDH1A1 block
O=C(c1ccccc1)c1coc2ccc(O)c(Cl)c12 | 31%[38.3 µM] | 14µM* | -1 | -28% | -29%[0.074 µM] | u
O=C(c1csnn1)N1CCC2(CC1)CCN(c1cccc(-c3ccccc3)c1)CC2 | 5% | -13% | x | x | 26% | 3%
COCCn1c(=O)c(-c2ccc(OC)cc2)nc2cnc(N3CCOCC3)nc21 | -13% | x | x | x | 6% | u
Cc1noc(/C=C/N(C)C)c1S(=O)(=O)N1CCc2ccccc21 | 51%[38.3 µM] | -30% | -1 | -5% | -10%[10 µM] | 5.6µM*
S=C(NCC(c1ccco1)N1CCCC1)Nc1ccccc1 (centres undefined) | u | x | x | 1% | -11% | -15%
Nc1ccccc1N=c1ssnc1Cl | -4% | x | x | 8% | -33% | u
Cc1ccccc1-c1nc2ccccc2c(=O)n1/N=C/c1ccccc1[N+](=O)[O-] | 35%[38.3 µM] | 22µM* | 12 | 9% | -10% | 14µM*
CN(C)[C@H]1C(=O)C(C(=O)NCN2CCCC2)=C(O)[C@]2(O)C(=O)C3=C(O)c4c(O)cccc4[C@@](C)(O)[C@H]3C[C@@H]12 | 10% | -20% | 6[20.6 µM] | -2%[20.6 µM] | -3%[40.3 µM] | -2%[20.9 µM]
C=CC[C@@H]1C=C[C@H](O/N=C\[C@@H](C)[C@H](OCc2ccccc2)C(C)C)[C@H](CO)O1 | x | x | x | x | -14%[10 µM] | 5%[13.5 µM]
Cc1noc(NS(=O)(=O)c2ccc(NC(=O)CSc3nc4c(cc3C#N)CCC4)cc2)c1C | 4% | 32µM* | -3 | 23% | -10% | u
O=C(c1cc2cc(Br)ccc2oc1=O)N1CCCC1 | 17%[38.3 µM] | 20µM* | 4 | -6% | -9% | -5%
CC(=O)Nc1ccc(S(=O)(=O)N2CCSC2C(=O)O)cc1 (centres undefined) | -21%[38.3 µM] | -14% | 3 | -7%[9.22 µM] | -1% | 18µM*
CC(=O)c1ccc(-n2nnnc2SCC(=O)Nc2sc(C)c(C)c2C#N)cc1 | 0% | -9% | -7 | u | 11%[10 µM] | 18µM*
COC1(c2ccccc2)NC(=S)NN=C1c1ccccc1 (centres undefined) | 14%[38.3 µM] | -7% | -11 | 16% | -7% | 0.89µM*
CCc1ccc(OCC(=O)OCC(=O)c2ccc3c(c2)NC(=O)CO3)cc1 | 19%[38.3 µM] | -20% | 1 | 2% | 11% | -4%
O=c1ccc2cc3c4c(c2o1)CCCN4CCC3 | 10% | x | x | -6%[9.22 µM] | 9%[10 µM] | u
COC1(C#CC2C=CC(OC(C)=O)C(COC(C)=O)O2)CCCCC1 (centres undefined) | x | x | x | x | -96%[10 µM] | u
COc1ccc(CNC(=O)CSc2nnnn2-c2ccccc2)cc1 | -10%[38.3 µM] | -10% | -4 | -11% | -3% | 11µM*
CO[C@H]1COC(=O)C/C=C\[C@H](C)[C@H](OC)COC(=O)[C@@H](C)NC(=O)C/C=C\[C@@H]1C | x | x | x | x | -3%[10 µM] | -2%[13.5 µM]
CC(C)c1nnc(NC(=O)CCC(=O)NC2CCCc3ccccc32)s1 (centres undefined) | -4% | -4% | 5 | u | 2%[1.9 µM] | 1%
Cc1cccc(CSc2nc3c(c(=O)[nH]2)CCCC3)c1 | -5% | 7.9µM* | x | -3% | x | 11%
O=C(NCc1ccco1)C1CC(=O)N(c2ccc(Cl)cc2)C1 (centres undefined) | -2% | x | x | -5% | 13% | -8%
O=C1CC(N2CCN(c3ncccn3)CC2)C(=O)N1CCc1ccccc1 (centres undefined) | 0% | x | x | 30%[9.22 µM] | 16%[10 µM] | -6%
Cc1ccc(-c2csc3nnc(SCC(=O)Nc4nsc(-c5ccccc5)n4)n23)cc1 | -6%[38.3 µM] | -4% | 1 | u | -34% | 8.9µM*
O=C1c2ccccc2-c2n[nH]c3cccc1c23 | -9% | -21% | -15 | -8% | -58% | 3.2µM*
SMILES | IMPase Li cell | HPGD inh | IMPase inh | HTT aggregate | HTT cytoprotect | ALDH1A1 block
O=C(O)[C@@H]1[C@@H](C(=O)Nc2ncccn2)[C@@H]2C=C[C@@H]1O2 | 3% | -8% | x | x | 14%[10 µM] | -1%[13.5 µM]
Cc1ccc2c(c1)C(c1ccccc1)N(C(=O)c1ccc(Br)o1)CC(=O)N2 (centres undefined) | -1%[38.3 µM] | -1% | 8 | -15% | -27% | -16%
CC(=O)c1sc(N/N=C\c2cccc(Br)c2)nc1C | 6% | 28µM* | x | -14% | -1%[10 µM] | 25µM*
CCCC(=O)Nc1ccc(Nc2ccccc2)cc1 | 14% | 16µM* | x | -9% | 16%[0.074 µM] | u
COCOc1c2c(c(OCOC)c3c(OCOC)cccc13)/C(=N/N[S+](=O)([O-])c1ccc(C)cc1)C1=C2CCCC1 | 11% | -24% | x | x | 13% | -10%
Cc1cc(C(=O)COC(=O)c2ccc([N+](=O)[O-])o2)c(C)n1CC1CCCO1 (centres undefined) | 8% | x | x | 15% | -48% | 16µM*
C[N+]1(CCC[N+]2(C)C[C@H]3[C@H](C2)[C@H]2C=C[C@@H]3CC2)CCOCC1 (some centres undefined) | -24% | 3.2µM* | x | x | -14%[10 µM] | 7%[13.5 µM]
CN(C)c1ccc(C(=O)Nc2nc3c(s2)CCCC3)cc1 | 14% | u | 4 | 5% | -44%[10 µM] | u
O=[N+]([O-])c1cccc(Cl)c1CSc1ccccn1 | 17% | x | x | 17% | -67% | 20µM*
O=Cc1ccccc1OCCOc1ccccc1C=O | 34% | u | 25 | 35µM* | -24%[10 µM] | 20µM*
COc1cc(/C=N/N2C(=O)C3C4C=CC(CC4)C3C2=O)ccc1O (centres undefined) | 23% | x | x | -12% | -41% | 14µM*
C(=N/Nc1ccccn1)/c1cccnc1 | 5% | -1% | x | x | -1%[10 µM] | 2%[13.5 µM]
COc1ccc(OC)c(C2=NOC(C(=O)N3CCCc4ccccc43)C2)c1 (centres undefined) | 27%[38.3 µM] | -25% | -11 | 18% | 9% | 11µM*
O=C(CN1CCN(c2ncccn2)CC1)Nc1ccccc1-n1cccc1 | 15%[38.3 µM] | -14% | 10 | u | -36% | 14µM*
CC(C)c1ccc(NCCC(=O)c2cccs2)cc1 | 0% | -11% | x | 28% | 24%[10 µM] | 2.8µM*
O=C1C=C(Nc2ccc(O)cc2)C(=O)c2ccccc21 | x | x | x | -9%[9.22 µM] | -27%[10 µM] | -8%
